The panel holds about 79,000 compounds, 15% with a hit somewhere; the sample as a whole holds those more often. Unmarked numbers belong to inactive results. Activity calls are given as the source filed them. No stated cut-off is given here; in the data, active means growth inhibition above about 70%; inactive means the rest.
Experiments:
[1] = NCI Yeast Anticancer Drug Screen. Data for the rad50 strain (AID 155);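 further: 0% = growth of vehicle-only cultures of the same strain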; conditions: S. cerevisiae rad50 strain growth inhibition, active compounds read high
Method in brief: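 Vehicle-treated cultures provide the reference for the growth inhibition reported for compound-exposed, repair-deficient yeast.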

[2] = NCI Yeast Anticancer Drug Screen. Data for the mec2-1 strain (AID 157); conditions: S. cerevisiae mec2-1 strain, active compounds read high
Method in brief: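 Vehicle-treated cultures served as reference for growth inhibition of compound-exposed mec2-1 yeast.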

[3] = NCI Yeast Anticancer Drug Screen. Data for the sgs1 mgt1 strain (AID 161);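 further: 0% = growth of cultures given vehicle only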; conditions: S. cerevisiae sgs1 mgt1 strain, active compounds read high
Method in brief: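 Mutant yeast exposed to compound; growth scored against vehicle-only wells.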

[4] = NCI Yeast Anticancer Drug Screen. Data for the cln2 rad14 strain (AID 165);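 further: 0% = growth equal to vehicle treated cultures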; conditions: S. cerevisiae cln2 rad14 strain, active compounds read high
Method in brief: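 Each compound was tested on cln2 rad14 yeast. Inhibition of growth was calculated against vehicle-exposed controls.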

[5] = NCI Yeast Anticancer Drug Screen. Data for the bub3 strain (AID 167); conditions: S. cerevisiae bub3 mutant strain, active compounds read high
Method in brief: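 Mutant yeast screening strain plus compound; vehicle-treated cultures serve as the 0% inhibition reference.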

[6] = NCI Yeast Anticancer Drug Screen. Data for the mlh1 rad18 strain (AID 175); conditions: S. cerevisiae mlh1 rad18 strain growth inhibition, active compounds read high
Method in brief: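 Vehicle-treated cultures served as the reference for growth inhibition in a yeast strain carrying DNA damage repair alterations exposed to each compound.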

[7] = at 5.0 µM (retest, dose inferred, filed as 0.5)
[8] = at 50.0 µM (retest, dose inferred, filed as 5.0)

| SMILES | growth inhibition [1, 7] | growth inhibition [1, 8] | growth inhibition ([1]; at 50.0 µM) | growth inhibition [2, 7] | growth inhibition [2, 8] | growth inhibition ([2]; at 50.0 µM) | growth inhibition [3, 7] | growth inhibition [3, 8] | growth inhibition ([3]; at 50.0 µM) | growth inhibition [4, 7] | growth inhibition [4, 8] | growth inhibition ([4]; at 50.0 µM) | growth inhibition [5, 7] | growth inhibition [5, 8] | growth inhibition ([5]; at 50.0 µM) | growth inhibition [6, 7] | growth inhibition [6, 8] | growth inhibition ([6]; at 50.0 µM) |
| --- | --- | --- | --- | --- | --- | --- | --- | --- | --- | --- | --- | --- | --- | --- | --- | --- | --- | --- |
| O=S(=O)(N/N=C/c1ccc(Cl)cc1Cl)c1ccccc1 | -20% | -11% | -19.3% | -4% | -11% | -10.3% | 10% | -14% | -12.4% | -16% | -15% | -26.9% | 17% | 22% | -16.6% | 8% | 4% | 14% |
| CCOC(=O)c1ccc2c3c([nH]c2c1C)-c1ccccc1CC3 | 12% | 93% (active) | 93.5% (active) | -7% | 94% (active) | 94% (active) | 14% | 95% (active) | 94.7% (active) | -9% | 91% (active) | 90.7% (active) | 1% | 94% (active) | 94.2% (active) | 14% | 94% (active) | 91.9% (active) |
| CC(=O)OCC1OC(Sc2ccc3ccccc3c2)C(OC(C)=O)C(OC(C)=O)C1OC(C)=O (configuration not stated) | 2% | -7% | 23.9% | 3% | 2% | 12.8% | 2% | 1% | 2.7% | 1% | -15% | 52.4% | 4% | 7% | 70.2% (active) | 0% | -2% | 22% |
| COC(=O)C1(c2ccc(N(C)C)cc2OC)CCCN(C(=O)Oc2ccccc2[N+](=O)[O-])CCc2c1[nH]c1ccccc21 (configuration not stated) | 69% | 71% (active) | 74.9% (active) | 83% (active) | 80% (active) | 66.8% | 52% | 55% | 72.8% (active) | 39% | 52% | 50.5% | 53% | 85% (active) | 42% | 83% (active) | 88% (active) | 75.2% (active) |
| O=C(Nc1c(Cl)cccc1Cl)Oc1c(Br)cc(Br)cc1Br | 77% (active) | 96% (active) | 90.3% (active) | 66% | 94% (active) | 93% (active) | 27% | 98% (active) | 93.2% (active) | 25% | 100% (active) | 92.2% (active) | 58% | 93% (active) | 91% (active) | 64% | 98% (active) | 90.1% (active) |
| CN(C)CCNc1ccc([N+](=O)[O-])c2nc3ccccc3c(N)c12 | -34% | -7% | -1.9% | -37% | 6% | -40.8% | 34% | -24% | 45.9% | -17% | 0% | 8.55% | -8% | 12% | -7.15% | -53% | -10% | 65.8% |
| Cc1cc(C)c(S(=O)(=O)n2ccnc2)c(C)c1 | -15% | -45% | -13.9% | 0% | -11% | -29.6% | -17% | -4% | -6.05% | -3% | 8% | 6.55% | -8% | -26% | 10.3% | -36% | -77% | -0.9% |
| NC(=O)CCSC(=S)N1CCOCC1 | -2% | -16% | -8.55% | -5% | -2% | -16.6% | -3% | 4% | -8.35% | 4% | -2% | 29.1% | 39% | -5% | -1.85% | 1% | 2% | -17.4% |
| Cc1ccc(SSCCCCS(=O)O)cc1 | -2% | 33% | 65.7% | 4% | 85% (active) | 62.2% | 5% | 91% (active) | 82.8% (active) | -5% | 64% | 84.9% (active) | 13% | 88% (active) | 80.3% (active) | 1% | 80% (active) | 91.8% (active) |
| CCCCC1C(=S)N(c2ccccc2)N(c2ccccc2)C1=S | 0% | -2% | 24.1% | 2% | -13% | 40.9% | 5% | -14% | 82.8% (active) | 0% | -10% | 8.6% | 3% | -6% | 37% | -7% | 3% | 60.4% |
| Cc1nn(C(=S)S)c(C)c1N=Nc1ccc(Br)cc1 | 14% | 97% (active) | 99.4% (active) | 0% | 99% (active) | 99.6% (active) | 8% | 99% (active) | 99.2% (active) | -7% | 98% (active) | 99.4% (active) | -2% | 98% (active) | 82.2% (active) | 0% | 99% (active) | 99.2% (active) |
| CC1(C)CC(N(C(=O)/C=C/c2ccc([N+](=O)[O-])o2)C2CCCCC2)CC(C)(C)N1 | -5% | 97% (active) | 5.6% | -3% | 98% (active) | 13.9% | -2% | 99% (active) | 40.2% | -6% | 97% (active) | 25.1% | -4% | 99% (active) | 7.95% | -1% | 97% (active) | 85% (active) |
| Cc1nc(N)sc1N=Nc1ccc(Cl)cc1 | -16% | 55% | 78% (active) | 7% | 62% | 50% | -5% | 62% | 57.2% | 5% | 24% | 66.7% | 10% | 52% | 81.8% (active) | 21% | 77% (active) | 84.5% (active) |
| c1ccc2c(Nc3ccc(Oc4ccc(Nc5c6ccccc6nc6ccccc56)cc4)cc3)c3ccccc3nc2c1 | 50% | 99% (active) | 82.8% (active) | 8% | 100% (active) | 6.6% | 31% | 99% (active) | -22.9% | 6% | 99% (active) | 6.45% | 10% | 99% (active) | -1.8% | 20% | 99% (active) | 10.3% |
| C=CC(=O)Oc1ccccc1/C=C/C(=O)CCCCCC | 37% | 95% (active) | 96.5% (active) | 4% | 98% (active) | 97.5% (active) | 14% | 88% (active) | 97.5% (active) | -2% | 72% (active) | 62.8% | 0% | 95% (active) | 83.1% (active) | 4% | 95% (active) | 96% (active) |
| N#CC1=CN(Cc2ccccc2)C(C#Cc2ccccc2)C=C1 (configuration not stated) | 1% | -1% | 58.9% | -1% | 9% | 88.2% (active) | 2% | 8% | 82.2% (active) | -2% | -7% | 15.4% | -2% | 0% | 91% (active) | -2% | 4% | 83.2% (active) |
| Nc1ccc(Oc2ccc(-c3ccccc3)cc2)c(Cl)c1 | 61% | 97% (active) | 97.8% (active) | 61% | 98% (active) | 98.3% (active) | 72% (active) | 98% (active) | 98% (active) | 35% | 97% (active) | 96.3% (active) | 78% (active) | 97% (active) | 98% (active) | 89% (active) | 97% (active) | 97.7% (active) |
| Cc1ccc(NNC(=O)C(O)C(O)C(O)C(O)CO)cc1 (configuration not stated) | 98% (active) | 98% (active) | -2.2% | 99% (active) | 99% (active) | 2.6% | 99% (active) | 99% (active) | 7.85% | 99% (active) | 99% (active) | 41.8% | 98% (active) | 99% (active) | 8.25% | 99% (active) | 99% (active) | 1.2% |
| CCC/C=C1/OC(=O)C2=C[C@H]3CC[C@]21[C@]1(OC(=O)C2=C1CCC=C2)[C@H]3CCC | 0% | 96% (active) | 88.2% (active) | 14% | 97% (active) | 88.9% (active) | 17% | 96% (active) | 87.8% (active) | -6% | 96% (active) | 86.9% (active) | 2% | 93% (active) | 88.3% (active) | 14% | 95% (active) | 90.5% (active) |
